Laboratory results published in PubChem BioAssay AID1850 (Southern Research Specialized Biocontainment Screening …, 2009).
The whole screen tested about 310,000 compounds, of which about 1,000 (0.32%) were called active. How the calls were made is not given here. The list is a sample of the results. Measured potencies and affinities stand elsewhere.

Assay: Inhibition of PhoP regulon, Salmonella typhi GFP reporter cells, confirmation, 4 h (AID 1850);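 further: 0% = induced wells with vehicle and 100% = uninduced wells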
Settings: Salmonella Typhi PhoP-promoter GFP reporter, fluorescence, at 50 µM, hits give high values

SMILES	inhibition
O=c1c(/C=N\NS(=O)(=O)c2ccccc2)coc2ccc(Cl)cc12	-7.39% (inactive)
C/C(=C\c1ccccc1)CN1CCN(C(C)C)C(CCO)C1 (configuration not stated)	-0.3% (inactive)
CC1=CC(c2ccccc2)n2ncnc2N1 (configuration not stated)	3.87% (inactive)
COC/C=C/C1=CC2=CC(=O)C(C)(OC(=O)c3cnc4ccccc4n3)C(=O)C2=CN1CCc1ccccn1 (configuration not stated)	0.66% (inactive)
CCN(CCNCC(O)COCc1ccc(Cl)cc1)c1cccc(C)c1 (configuration not stated)	-1.24% (inactive)
CC(C)c1ccccc1OCC(O)CN(CC(O)COc1cccc2ccccc12)C(C)C (configuration not stated)	-6.27% (inactive)
Cc1c(Cl)cccc1NC(CC(=O)c1ccccc1)C(=O)OCC(=O)c1cccs1 (configuration not stated)	-2.54% (inactive)
Cc1ccc(S(=O)(=O)NNc2ccccc2)cc1	32.1% (inactive)
CC(=O)Nc1ccc(S(=O)(=O)NNC(=O)COc2cccc(C)c2)cc1	9.44% (inactive)
Cc1ccc(S(=O)(=O)NNC(=O)Nc2cccc(F)c2)c(C)c1	-7.92% (inactive)
Cc1cccc(NC(=O)Nc2ccc(S(N)(=O)=O)cc2)c1	-0.31% (inactive)
Cc1ccc(S(=O)(=O)NNC2=NS(=O)(=O)c3ccccc32)c(C)c1	0.74% (inactive)
Cc1ccc(S(=O)(=O)NNC(=O)C(=O)NNS(=O)(=O)c2ccc(C)cc2)cc1	-7.52% (inactive)
CCOC(=O)N1CCN(Cc2nc3cc(NC(=O)c4cccs4)ccc3n2C)CC1	-16.8% (inactive)
COc1cc(CNn2cn[nH]c2=S)ccc1OCC(=O)NC(C)(C)C	-5.11% (inactive)
CC(=O)N1CN2CN(C(C)=O)CC(C(=O)c3ccc([N+](=O)[O-])cc3)(C2)C1	5.88% (inactive)
CCOC(=O)c1ccccc1NC(=O)CSc1nc2ccccc2n1CC(=O)N1CCCC1	-7.2% (inactive)
Cc1nc2ccc(C(=O)Nc3ccc(N(C)C)cc3)cc2s1	-5.67% (inactive)
CN(C)c1ccc(/C=C/c2nc3ccccc3s2)cc1	-9.15% (inactive)
CC(C)CNC(=O)C(=O)NCCCN1CCOCC1	3.18% (inactive)
CCOc1ccc(N2C(=O)CC(NCCc3c[nH]c4ccccc34)C2=O)cc1 (configuration not stated)	6.97% (inactive)

SMILES	inhibition
CCOc1ccc(NC(=O)CSc2nc3ccccc3nc2N2CC(C)OC(C)C2)cc1 (configuration not stated)	-3.96% (inactive)
COc1ccc(CNC(=O)C2CCN(S(=O)(=O)c3ccc4c(c3)CC(C)N4C(C)=O)CC2)cc1 (configuration not stated)	1.71% (inactive)
COc1cccc2sc(N(CCCN(C)C)C(=O)COc3ccc(Cl)cc3)nc12	-1.1% (inactive)
Cc1ccc2nc(N(CCCN(C)C)C(=O)COc3ccc(Cl)cc3)sc2c1	6.88% (inactive)
CN(C)CCCN(C(=O)COc1ccc(Cl)cc1)c1nc2ccc(F)cc2s1	14% (inactive)
CN(C)CCCN(C(=O)COc1ccccc1)c1nc2ccc(F)cc2s1	-2.75% (inactive)
CN(C)CCCN(C(=O)CCc1ccccc1)c1nc2ccc(Cl)cc2s1	0.73% (inactive)
CN(C)CCCN(C(=O)COc1ccc(Cl)cc1)c1nc2c(F)cccc2s1	8.92% (inactive)
Cc1ccc2nc(N(CCCN(C)C)C(=O)CCc3ccccc3)sc2c1	-4.72% (inactive)
CN(C)CCCN(C(=O)CCc1ccccc1)c1nc2ccc(F)cc2s1	1.04% (inactive)
CCOc1ccc(Oc2cc(N)cc([N+](=O)[O-])c2)cc1	-14.2% (inactive)
O=C(c1ccc(F)cc1F)N1CCN(c2n[nH]c(=O)[nH]c2=O)CC1	-2.71% (inactive)
COC(=O)c1nnn(CC(=O)NC(=O)Nc2c(C)cccc2C)c1C(=O)OC	-3.97% (inactive)
CCN(CC(=O)NCCc1ccc(Cl)cc1)Cc1nc2ccccc2c(=O)[nH]1	-9.11% (inactive)
Cc1ccc(NC(=O)CN2C(=O)S/C(=C\c3ccc(OCC(=O)O)c(Br)c3)C2=O)cc1	-6.05% (inactive)
CC1(C)OC(=O)C(=CNc2ncccn2)C(=O)O1	-4.83% (inactive)
CCSc1nnc(NC(=O)CSc2ncccn2)s1	-1.89% (inactive)
Cc1ccc(N2CC(NC(=O)C3CC3)CC2=O)cc1 (configuration not stated)	9.02% (inactive)
Cn1c(N)c(C(=O)COC(=O)CN2C(=O)c3ccccc3C2=O)c(=O)n(C)c1=O	-5.68% (inactive)
CCN1CCN(CCCNC(=O)CCCn2nc(C)c3sc4ccccc4c3c2=O)CC1	0.59% (inactive)
Clc1ccc(Cl)c(OCCCCNCc2ccccc2)c1	13.1% (inactive)

SMILES	inhibition
Cc1cc(Br)ccc1OCCNCc1ccccc1	11.4% (inactive)
Brc1ccccc1OCCNCc1ccccc1	11.4% (inactive)
COCCNCCCOc1ccc(Br)cc1Cl	5.48% (inactive)
CCN(CC)CCOCCOc1ccc(Cl)c2ccccc12	1.79% (inactive)
COCCCNCCCOc1ccc(Cl)cc1Br	4.69% (inactive)
CCOc1ccccc1OCCCNCc1ccccc1	-6.34% (inactive)
Cc1ccc(OCCOCCN(C)C)c(Cl)c1	2.62% (inactive)
O=C(O)C1C2C=CC(C2)C1C(=O)NCCCN1CCCC1=O (configuration not stated)	-1.57% (inactive)
Cn1c(Cn2c(=O)sc3ccccc32)nnc1SCC(=O)N1CCCC1	0.97% (inactive)
NS(=O)(=O)c1ccc(NCCCn2ccnc2)c([N+](=O)[O-])c1	9.73% (inactive)
Cc1ccc(NC(=O)CCC(=O)NNC(=S)Nc2ccc(F)cc2F)cc1C	-6.55% (inactive)
NCCc1nnc(SCC(=O)Nc2cccc(Cl)c2)o1	5.27% (inactive)
NNC(=O)C(=O)Nc1ccc(Cl)c(Cl)c1	-4.15% (inactive)
O=C(CSC1=NC(=O)C(c2ccccc2)C(=O)N1)Nc1ccccc1Cl (configuration not stated)	7.4% (inactive)
Cc1ccc(NC(=O)CSCC#N)cc1Cl	-2.58% (inactive)
CC(=O)NC1C(=O)N=C(SCC(=O)Nc2cccc(Cl)c2)NC1=O (configuration not stated)	11.8% (inactive)
COc1cccc(NC(=O)CSC(N)=O)c1	-6.88% (inactive)
Cc1ccc(Cl)cc1NC(=O)CSC(N)=O	-1.36% (inactive)
O=C(CCC(=O)N1CCCC1)Nc1ccc(Cl)c(Cl)c1	-7.42% (inactive)
O=C(CSc1ccccn1)N1CCCC(Nc2ccc(F)c(F)c2)C1 (configuration not stated)	-15.8% (inactive)
